This note sets out measurements from ChEMBL document CHEMBL3988442, “University of Dundee, Small-Polar-MMV Screening Library” (2021).

Molecules are shown by their SMILES. Screen size: about 69,000 compounds; about 420 (0.61%) showed an effect of 50% or more. Shown is part of a subset that was picked to be rich in strong results.

For this experiment, the target named is T1, Histidine--tRNA ligase (Leishmania infantum) (UniProt A4I591).
T1 sequence (whole entry): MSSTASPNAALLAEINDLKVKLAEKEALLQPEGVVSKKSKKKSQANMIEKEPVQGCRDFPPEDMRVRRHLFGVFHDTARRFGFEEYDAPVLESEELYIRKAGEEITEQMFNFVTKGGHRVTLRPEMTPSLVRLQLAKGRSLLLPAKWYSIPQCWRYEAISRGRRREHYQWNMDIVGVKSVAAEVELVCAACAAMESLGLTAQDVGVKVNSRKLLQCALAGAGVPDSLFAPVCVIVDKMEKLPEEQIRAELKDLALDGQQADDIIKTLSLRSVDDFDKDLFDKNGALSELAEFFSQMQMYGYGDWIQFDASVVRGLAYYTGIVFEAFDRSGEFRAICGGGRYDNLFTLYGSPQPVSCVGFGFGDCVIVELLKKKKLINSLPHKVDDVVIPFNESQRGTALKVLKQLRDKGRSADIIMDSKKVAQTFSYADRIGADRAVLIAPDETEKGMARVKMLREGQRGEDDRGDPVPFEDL
As to the kind of experiment: Leishmania infantum Histidine tRNA synthetase (LdHisRS). Type of experiment: functional. The arrangement: scale not given: in the data most compounds retested in dose-response had high values. The following applies: 30 µM.
For `O=C(NC1CC(F)(F)C1)[C@]12COC[C@H]1CN(Cc1ccccc1)C2`, the Percent Effect stood at 24%.

In the case of `Cc1ccnc(OC[C@]23COC[C@H]2CN(C(=O)C2=CCCCC2)C3)n1`, the Percent Effect stood at 5.56%.

Consider `CCC1=NOC(CNCc2cnc(-c3ccccc3C)s2)C1` (centres undefined), for which the Percent Effect turned out to be 61.7%.

In the case of `CCCn1nc2c(cc1=O)CN(c1ncnc3sccc13)CC2`, the Percent Effect is 15.3%.

With `CC(C)CN1C[C@@H]2C(=O)NC3(CCN(C(=O)c4cccnc4)CC3)[C@@H]2C1`, the Percent Effect is 23.3%.

For `COCc1nc2cc(NCc3ncc[nH]3)ccc2o1`, the Percent Effect came out at 38.4%.

For the compound `Cc1nc([C@@H]2C[C@@H]3CCN(C(=O)Cc4cccc(F)c4)C[C@H]3O2)no1`, the Percent Effect is 9.09%.

With `Nc1nc2c(s1)C(c1c(F)cccc1Cl)CC(=O)N2` (centres undefined), the Percent Effect came to 90%.

As for `CNC(=O)[C@@H]1COC[C@H]2CN(C(=O)c3ccc(C)c(F)c3)C[C@H]21`, the Percent Effect is 12.3%.

As for `Cc1cccc2c1nc(COCC(=O)O)n2-c1ccc(N)nc1`, the Percent Effect was determined as 1.67%.

For the compound `CC(=O)N1CC[C@H]2OCC[C@@]2(C(=O)NCc2ccco2)C1`, the Percent Effect turned out to be 13.2%.

As to `Cc1nnc(NCc2ccccc2Cl)c(C#N)c1C`, the Percent Effect worked out at 52.3%.

As to `Cc1nccc(C2CN(Cc3ccc(-c4ccccc4C(=O)O)o3)C2)n1`, the Percent Effect worked out at 12.7%.

Turning to `c1cc(CN2CC[C@H]3O[C@@H](COCC4CCOCC4)CC[C@H]32)ccn1`, the Percent Effect was 22%.

As to `COc1ccc(CNC(=O)Nc2ccc(=O)n(C)c2)cc1`, the Percent Effect was determined as 114%.

For the compound `CNC(=O)[C@@H]1CC[C@@H]2[C@@H](CCN2Cc2cn(C)c3ccccc23)O1`, the Percent Effect was 13.2%.

Take `CC(C)c1cc(N2CC[C@H](F)C2)n2nccc2n1`: the Percent Effect is 22.2%.

Regarding `CC(=O)N1CC[C@H]2OCC[C@@H](C(=O)Nc3cccnc3C)[C@@H]2C1`, the Percent Effect came to 17.3%.

`COc1ccc(CN2C[C@@H]3CC[C@H](C2)N(S(C)(=O)=O)C3)cc1`: the Percent Effect is 10%.

For the compound `Cc1ccc(OCc2occc2C(=O)N2C[C@@H]3[C@@H](CN(C)C)[C@@H]3C2)cc1`, the Percent Effect worked out at 15.9%.

For the compound `CC(C)=CCN1C[C@H]2CC[C@@H]1CN(C(=O)CCc1n[nH]c(C)n1)C2`, the Percent Effect came to -42.5%.

Turning to `CNC(=O)[C@@H]1COC[C@H]2CN(C(=O)c3ccc(OC)cc3)C[C@H]21`, the Percent Effect turned out to be 8.77%.

As for `CC(=O)N1CC[C@H]2CC(=O)N(C3CC3)CC[C@H]2C1`, the Percent Effect came out at 22.2%.

Take `CCOCCN1CCN(Cc2nnc(-c3ccco3)o2)CC1`: the Percent Effect was determined as 8.51%.

For the compound `COc1ccc(CN2CCO[C@H]3[C@H](Oc4ccccn4)CC[C@@H]32)cc1`, the Percent Effect is 25.7%.

As for `COCc1csc(NC(=O)NCc2ccsc2)n1`, the Percent Effect stood at 14.3%.

Regarding `O=C1C[C@H]2[C@@H](CCN2C(=O)c2ccc[nH]2)N1CCN1CCCC1`, the Percent Effect is 8.06%.

As to `COc1ccc(CC(=O)N2C[C@@H]3COC[C@]3(CN(C)C)C2)cc1`, the Percent Effect was -47.1%.

Turning to `CS(=O)(=O)c1ccc(OCCCN2CCc3cncnc3C2)cc1`, the Percent Effect amounted to 12.5%.

In the case of `c1coc(CN2C[C@H](OCC3CCOCC3)[C@H]3COC[C@H]32)c1`, the Percent Effect amounted to 9.02%.

On to `Cc1ccc(N2C[C@H]3OCC[C@H]3[C@H](C(=O)NCC3CC3)C2)nn1`, for which the Percent Effect came out at 0%.

With `Cc1ccc(C(=O)N2C[C@@H]3CC[C@H](C2)N(CC2CCC2)C3)s1`, the Percent Effect was 21.9%.

On to `CN(C)c1ncccc1N(C)C(=O)Cn1cc(-c2ccccc2)nn1`, for which the Percent Effect was 0%.

As for `CC(NC(=O)N1CCC(c2ccccc2)CC1)c1nncn1C` (centres undefined), the Percent Effect is 13.8%.

Take `Cc1cc(-c2nn(C)c(Cl)c2CN2Cc3ccccc3C(O)C2)no1` (centres undefined): the Percent Effect was 66.7%.

On to `COCCN1C(=O)[C@H]2CC[C@@H]1CN(Cc1nnc(C3CC3)o1)C2`, for which the Percent Effect amounted to -2.04%.

With `O=C([C@@H]1CCO[C@@H]2CCN(CC3CC3)C[C@H]21)N1CCCCO1`, the Percent Effect amounted to 17.9%.

As to `Cn1nc2c(cc1=O)CN(CC(=O)Nc1ccc(Cl)cn1)CC2`, the Percent Effect worked out at 103%.

Regarding `CCCN(C(=O)c1ccccn1)c1nc2c(s1)CCc1c-2cnn1C`, the Percent Effect is 106%.

Regarding `CC1CCN(S(=O)(=O)c2cccn(CC(=O)N3CCOCC3)c2=O)CC1`, the Percent Effect is -7.77%.

Turning to `Cc1cnc(N2C[C@H]3C[C@H](C(=O)N4CCN(C)CC4)N(C)[C@H]3C2)nc1`, the Percent Effect was determined as 5.05%.

As for `CC(C)n1nc2c(cc1=O)CN(Cc1nnc(C3CC3)o1)CC2`, the Percent Effect came out at 24.5%.

In the case of `Cc1ccoc1C(=O)N1CC[C@H]2[C@@H]1CCC(=O)N2c1cccnc1`, the Percent Effect was determined as 23%.

Take `COc1cc(N2C[C@H](C(=O)N3CCCC3)[C@@H]3CCO[C@@H]3C2)ncn1`: the Percent Effect was 8.06%.

Consider `CCCn1nc2c(cc1=O)CN(Cc1cc(C)on1)CC2`, for which the Percent Effect was determined as 55.8%.

With `CSc1nsc(SCC(=O)c2cc3c(cc2Cl)NC(=O)C3)n1`, the Percent Effect is 13.2%.

For the compound `CCC(=O)Nc1cc(Br)cn(C)c1=O`, the Percent Effect came to 103%.

With `CCO[C@H]1CN(CC2CCOCC2)[C@@H]2CCCO[C@H]12`, the Percent Effect worked out at 7.92%.

For the compound `CO[C@@H]1CC[C@H]2[C@H]1OCCN2C(=O)c1ccc(C)nc1`, the Percent Effect is 7.02%.

Take `O=C1N(c2cccc(F)c2)Cc2nc(=O)n(Cc3ccccc3Cl)n21`: the Percent Effect turned out to be 12%.

For `CC(C)c1cc(NC(=O)CN2CCc3ccccc3C2)on1`, the Percent Effect stood at -2.74%.

Take `CN(C)CC(=O)N1CCCC1c1ccccn1` (centres undefined): the Percent Effect stood at 8.63%.

`NC(=O)N1C[C@@H]2CN(C(=O)c3ccco3)C[C@@H]2C1`: the Percent Effect is 15.5%.

Regarding `COc1cccc(C(=O)NC(c2ccccn2)[C@H]2CC[C@H](CN)CC2)c1` (some centres undefined), the Percent Effect was 39.1%.

Regarding `COc1ccccc1C1(CNCc2ccc(C#N)cc2)CCOCC1`, the Percent Effect was 60.4%.

In the case of `Cc1cc(-c2cnc(C)nc2CN(C)C(=O)c2ccccn2)on1`, the Percent Effect was found to be 2.07%.

With `O=C1N(c2ccccc2)C[C@H]2CN(C3CCC3)CCN12`, the Percent Effect was 22.2%.

Regarding `Cc1cc(NC(=O)CCc2ccsc2)n(C)n1`, the Percent Effect came out at 18.3%.

Turning to `c1cc(-c2ccc3c(c2)CCC32CCN(c3nncs3)CC2)co1`, the Percent Effect worked out at 75.8%.
